Compounds without any hit were thinned out: in the full panel of roughly 83,000, 20% have a hit.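 48-hour exposure, single concentration, 96-well plates; percent growth endpoint where 0 means no net growth. Active: below 10.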 Unmarked numbers belong to inactive results. Activity calls are given as the source filed them.

In this assay the test system is UO-31 renal. Kind of assay: NCI-60 one-dose screen, 48 h (100 = growth as untreated, 0 = no growth, -100 = all killed). The note with it: 10 µM unless noted. How it is done:
Growth inhibition of the UO-31 human tumor cell line is measured as a screen for anti-cancer activity. Cells are grown in 96 well plates and exposed to the test compound for 48 hours. Compounds are tested at a single concentration, which is 10^-5 M for most compounds. The reported endpoint is percent growth (GI% or GIPRCNT), where numbers from 0 - 100% represent growth inhibition, and numbers from -100% - 0 represent cell death. For example, a value of 40 represents 60% growth inhibition. A value of 0 means no net growth occurred over the course of the experiment. A value of -40 indicates 40% of cells at the beginning of the experiment died by the end of the experiment. A value of -100 means all cells are dead at the end of the experiment.
NCI-60 Human Tumor Cell Lines Screen was performed using the standard one-dose NCI protocol, which is described in more detail at https://dtp.cancer.gov/discovery_development/nci-60/default.htm.
Compounds with GIPRCNT values below 10 were considered active. Activity score was based on GIPRCNT using the following formula: […]
Score is 0 for GIPRCNT values of 100 or above, 50 for GIPRCNT values of 0, and 100 for GIPRCNT values of -100.
Take `NC(N)=N/N=C(/c1ccccc1)c1ccc(N)cc1`: the growth is 95%.
Next, `CCCCC1COc2cccc3c(SCC(=O)N(C)c4cccc(Cl)c4)cc[n+]1c23` (stereo not given): 90.7%.
The value for `Cc1cc(=O)c2cc3nc(-c4cccnc4)oc3c(Br)c2o1` was 106%.
Next, `Cc1ccc(S(=O)(=O)NN/C(N)=N\S(=O)(=O)c2cc(C)c(Cl)cc2SCc2ccccc2)cc1`: 77.9%; `C=C1C(=O)O[C@H]2[C@H]1CC/C(COC(=O)/C=C\C(=O)NCc1ccc(Cn3c(=O)sn(-c4ccc(OC)cc4)c3=O)cc1)=C\CC[C@@]1(C)O[C@@H]21`: -100% (active).
In the case of `CSc1nc(N)c(CNC(C)c2ccccc2)c(=O)n1C` (stereo not given), the growth is 80.5%.
The value for `Cc1nn(Cc2ccccc2)cc1C(=O)Nc1sc2c(c1C(N)=O)CCC(=O)C2` was 11.8%.
The value for `COc1ccc(-c2nc3ncccn3c2/C=C/C(=O)c2cc(OC)c(OC)c(OC)c2)cc1` was 17%.
Consider `N#C/C(=C\c1ccc(Br)cc1)n1nnc2ccccc21`, for which the growth was -13.6% (active).
On to `COc1ccc(/C(C)=C(\c2ccc(Cl)cc2)c2ccc(OCCN3CCCCCC3)cc2)cc1F`, for which the growth was 32.4%.
Next, `CCN(CC)CCOc1ccc(/C(=C(\C)c2ccc(F)c(OC)c2)c2ccc(Cl)cc2)cc1`: 7.48% (active).
Next, `CCC(C)NCc1ccccc1` (stereo not given): 88%.
The value for `Cl.Fc1c[c-]c(-c2ccccn2)c(F)c1.[Pt].c1ccc([PH+](C[PH+](c2ccccc2)c2ccccc2)c2ccccc2)cc1` was -93.2% (active); that for `NS(=O)(=O)Oc1ccc(-c2sc3cc(O)ccc3c2C(=O)c2ccc(OCCN3CCCCC3)cc2)cc1` was 43.6%.
Regarding `Cc1cc(-c2noc(C(F)(F)F)n2)ccc1N1CCN(c2cc(C(=O)N(C)C)no2)CC1`, the growth is 62.7%.
Next, `CCCCCCCSc1ccc(C(=O)O)cc1`: 84%.
Next, `N#Cc1c(Oc2ccc([N+](=O)[O-])cc2)nc2sc3cc(Cl)ccc3n2c1=N`: 72.5%; `CN(C)S(=O)(=O)n1cnc([C@@H]2[C@@H]3C(=O)OC[C@@H]3C[C@]23N=CN(Cc2ccccc2)C3=O)c1`: 92.1%; `O=C(/C=C/C12c3ccccc3C(c3ccccc31)C1C(=O)N(c3ccccc3)C(=O)C12)c1ccccc1` (stereo not given): -77.5% (active).
The value for `COc1cc(C(=O)/C=C/c2c(-c3ccc(F)cc3)nc3ncccn23)cc(OC)c1OC` was 35.7%; that for `Cl.[Pt].[c-]1ccccc1-c1ccccn1.c1ccc(P(c2ccccc2)C([PH+](c2ccccc2)c2ccccc2)[PH+](c2ccccc2)c2ccccc2)cc1` was -0.14% (active).
As to `Cc1nc(Nc2ccc(S(=O)(=O)Nc3cc(C)on3)cc2)c2ccccc2n1`, the growth was 84.2%.
Next, `CC(=O)c1cc2c(o1)C(=O)c1ccccc1C2=O`: -98.1% (active).
For the compound `Cl.Fc1c[c-]c(-c2ccccn2)c(F)c1.[Pt].c1ccc(P(c2ccccc2)C([PH+](c2ccccc2)c2ccccc2)[PH+](c2ccccc2)c2ccccc2)cc1`, the growth was -5.69% (active).
Next, `CC1(C)C(=O)/C(=C\c2cccnc2)C[C@]2(C)[C@H]3CC=C4[C@@H]5C[C@@](C)(C(=O)O)CC[C@]5(C)CC[C@@]4(C)[C@]3(C)CC[C@@H]12`: 84.2%; `COc1ccc(/C=C2\COc3ccc(O)c(O)c3C2=O)c(OC)c1`: 34.5%; `C=C1C(=O)O[C@H]2[C@H]1CC/C(COC(=O)/C=C/C(=O)NCc1ccc(Cn3c(=O)sn(-c4ccccc4)c3=O)cc1)=C\CC[C@@]1(C)O[C@@H]21`: 17.9%.
The value for `COc1ccc(-c2nnc(SCC(=O)NC3=NN=C(c4ccccc4)CS3)o2)cc1` was 88.1%; that for `Cn1ncc2c(Nc3ccc(Br)cc3)nc(Nc3ccc(Br)cc3)nc21` was 68.3%; that for `Clc1ccc2c(NCCCN3CCN(c4nc(-n5ccnc5)nc5ccccc45)CC3)ccnc2c1` was 43.5%.
Next, `C=C1C(=O)O[C@H]2[C@H]1CC/C(Cn1cc(CNCCc3c[nH]c4ccc(Cl)cc34)nn1)=C\CC[C@@]1(C)O[C@@H]21`: 80.1%; `CCCCCCCCn1cc(C2=C(c3coc4ccc(OC)cc34)C(=O)NC2=O)c2ccccc21`: 85.7%.
`CC(C)n1nc(C#Cc2cccc3cc(-c4cccc(C(F)(F)F)c4)ncc23)c2c(N)ncnc21`: the growth is 82%.
The value for `COc1ccc(/C=C2\COc3ccc(O)cc3C2=O)cc1OC` was 66.6%.
Turning to `CCCCCCCCN(CCCCCCCC)C(=N)c1ccnc2ccccc12`, the growth is -89.1% (active).
In the case of `COc1ccc(/C=N/NC(=O)Cn2c(-c3ccc(S(C)(=O)=O)cc3)nc3cc(Cl)ccc32)cc1`, the growth is 43.2%.
For the compound `CC(C)CCC[C@@H](C)[C@H]1CCC2C3=CCC4C(=O)C=CC(=O)C4C3CC[C@@]21C` (stereo not given in full), the growth is -67.9% (active).
The value for `O=C(CC12CC3CC(CC(C3)C1)C2)NCCOCCOCCOCCNC(=O)c1cc2c(o1)C(=O)c1ccccc1C2=O` was -68.5% (active); that for `COC(=O)CCCNC(=O)C(=O)c1c(O)c(O)c(C(C)C)c2cc(C)c(-c3c(C)cc4c(C(C)C)c(O)c(O)c(C(=O)C(=O)NCCCC(=O)OC)c4c3O)c(O)c12` was -5.61% (active).
The value for `CN1CCN(c2ccc3nc(/N=C/c4ccc5sc(-c6ccc([N+](=O)[O-])cc6)nc5c4)sc3c2)CC1` was 92.2%.
